Laboratory results from PubChem BioAssay AID2061306 (National Center for Advancing Translational Sciences (NCATS), 2025).
Results filed as inconclusive are left out. Activity calls are given as the source filed them. Calls follow the shape of the dose curve; as a rule, active = well fitted inhibition curve with a large enough effect; inconclusive = small, poorly fitted or top-dose-only effect; inactive = flat fitted curve, though single readings scatter.

Experiment: Identification of antibody-drug conjugate (ADC) payloads which are substrates of ATP-binding cassette drug efflux transporters: ABCB1-HEK293-pcDNA cell line
Conditions: HEK293 empty-vector (pcDNA) control viability, CellTiter-Glo, 48 h
From the text: Antibody-drug conjugates (ADCs) feature an antibody recognizing a specific protein joined to a potent toxic payload. Numerous antibody-drug conjugates have received FDA approval; however, clinical resistance arises. Resistance mechanisms include decreased expression or mutation of the antibody target, impaired payload release, or increased expression of ATP-binding cassette (ABC) efflux transporters associated with multidrug resistance. We therefore sought to characterize the interaction of ABC multidrug transporters with ADC payloads. We performed a high-throughput screen with 27 common ADC payloads using cells lines expressing ABC transporters P-glycoprotein (P-gp, encoded by ABCB1) or ABCG2 (encoded by ABCG2). Confirmatory assays were also performed using cells transfected to express P-gp, ABCG2, or MRP1 (encoded by ABCC1). Several commonly used ADC payloads were substrates of P-gp, including calicheamicin gamma1, monomethyl auristatin E, DM1, and DM4. All the pyrrolobenzodiazepines tested - SJG136, SGD-1882, SG2057, and SG3199 - were substrates of P-gp, ABCG2, and MRP1. […] These findings highlight the risk of transporter-mediated resistance with certain ADC payloads and underscore the importance of selecting payloads that evade ABC transporter recognition in future ADC development.
HEK-293 cells were transfected with empty vector (pcDNA) or vector containing the human ABCB1 (MDR-19), ABCG2 (R-5), or ABCC1 gene (MRP1) and were maintained in EMEM with 2 mg/mL G418 added to maintain transporter expression. The HeLa derivative KB-3-1 and the P-gp overexpressing KB-8-5-11 subline were maintained in DMEM; KB-8-5-11 additionally received 100 ng/mL colchicine. H460 parental cells were obtained from the Division of Cancer Treatment and Diagnosis Tumor Repository, National Cancer Institute at Frederick, MD and were cultured in RPMI. The ABCG2 expressing subline H460 MX20 was generated by selecting H460 cells in 20 nM mitoxantrone. Media in all cases was supplemented with 10% FBS and 1% penicillin-streptomycin. We explored 27 common ADC payloads, in two orthogonal, paired cell line sets-a drug selected and transfected set for each transporter--to identify substrates of the ABC transporters P-gp and ABCG2. Compounds were sourced from Levena Biopharma (San Diego, CA), Selleck Chem (Houston, TX), ChemieTek (Indianapolis, IN), or Microsource Discovery Systems (Gaylordsville, CT). Screening was performed as previously described. Briefly, cells were plated at a density of 500 cells/well in 1536 well plates with compounds added using a 1536-head pin tool (Kalypsys, San Diego CA). Cells were incubated with cytotoxic drugs and processed with CellTiter Glo reagent (Promega, Madison, WI) to determine viability after 48 hours. P-gp substrates were identified by comparing compound activity between paired sets of low-expressing (sensitive) and over-expressing (resistant) cell lines.

SMILES	Potency
CN(C)CCOc1ccc2[nH]c(C(=O)N3C[C@@H](CCl)c4c3cc(O)c3ccccc43)cc2c1	0.4 nM (active)
CC(C)(C)OC(=O)Nc1ccc2[nH]c(C(=O)N3C[C@@H](CCl)c4c3cc(O)c3ccccc43)cc2c1	8.4 nM (active)
COC(=O)c1cc2c3c(cc(O)c2[nH]1)N(C(=O)c1cc2cc(OC)c(OC)c(OC)c2[nH]1)CC3CCl (stereo not given)	0.4 nM (active)
CCc1c2c(nc3ccc(O)cc13)-c1cc3c(c(=O)n1C2)COC(=O)[C@]3(O)CC	4.7 nM (active)
COc1ccc(C2=CN3C(=O)c4cc(OC)c(OCCCOc5cc6c(cc5OC)C(=O)N5C=C(c7ccc(N)cc7)C[C@@H]5C=N6)cc4N=C[C@H]3C2)cc1	1.3 nM (active)
COc1cc2cc(c1Cl)N(C)C(=O)C[C@H](O)[C@]1(C)O[C@H]1[C@H](C)C1C[C@@](O)(NC(=O)O1)[C@H](OC)/C=C/C=C(\C)C2	2980 nM (active)
COc1cccc2c1C(=O)c1c(O)c3c(c(O)c1C2=O)C[C@@](O)(C(=O)CO)C[C@@H]3O[C@H]1C[C@H](N)[C@H](O)[C@H](C)O1	29.8 nM (active)
COc1cccc2c1C(=O)c1c(O)c3c(c(O)c1C2=O)C[C@@](O)(C(=O)CO)C[C@@H]3O[C@H]1C[C@H]2[C@H](O[C@@H]3[C@@H](OC)OCCN32)[C@H](C)O1	0.0334 nM (active)
CCN[C@H]1CO[C@@H](O[C@H]2[C@H](O[C@H]3C#C/C=C\C#C[C@]4(O)CC(=O)C(NC(=O)OC)=C3/C4=C\CSSSC)O[C@H](C)[C@@H](NO[C@H]3C[C@H](O)[C@H](SC(=O)c4c(C)c(I)c(O[C@@H]5O[C@@H](C)[C@H](O)[C@@H](OC)[C@H]5O)c(OC)c4OC)[C@@H](C)O3)[C@@H]2O)C[C@@H]1OC	0.2 nM (active)
CCN(C(C)=O)[C@H]1CO[C@@H](O[C@H]2[C@H](O[C@H]3C#C/C=C\C#C[C@]4(O)CC(=O)C(NC(=O)OC)=C3/C4=C\CSSSC)O[C@H](C)[C@@H](NO[C@H]3C[C@H](O)[C@H](SC(=O)c4c(C)c(I)c(O[C@@H]5O[C@@H](C)[C@H](O)[C@@H](OC)[C@H]5O)c(OC)c4OC)[C@@H](C)O3)[C@@H]2O)C[C@@H]1OC	1.5 nM (active)
